Measurements taken from PubChem BioAssay (NCATS).
Inconclusive results are not listed. Active and inactive are the calls of the source. Calls follow the shape of the dose curve; as a rule, active = well fitted inhibition curve with a large enough effect; inconclusive = small, poorly fitted or top-dose-only effect; inactive = flat fitted curve, though single readings scatter.

What was measured:
Assay in all cases: qHTS profiling for inhibitors of Plasmodium falciparum proliferation (AID 504749); also: nearly all actives have a fitted effect of over 60% in size
Settings in all cases: P. falciparum in erythrocytes, SYBR Green DNA, 72 h; series mostly up to 28.7 µM
CP305 = test system: CP305
Outline: (§1)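 SYBR Green fluorescence (ex 485 nm, em 535 nm) reports parasite DNA after 72 h compound exposure of infected red cells at 0.3% parasitemia, 2.5% hematocrit; signal normalized to 0.29 uM artemisinin and vehicle wells.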

CP315 = test system: CP315
Outline: as §1

CP325 = test system: CP325
Outline: as §1

CP329 = test system: CP329
Outline: as §1

CP335 = test system: CP335
Outline: as §1

DFO2036 = test system: DFO2036
Outline: as §1

DIV14 = test system: DIV14
Outline: as §1

DIV17 = test system: DIV17
Outline: as §1

DIV30 = test system: DIV30
Outline: as §1

Dd2 = test system: Dd2
Outline: as §1

Measured: Potency
Potency is read from the fitted curve at half-maximal effect.

CC(C)CCCC(C)NC(C)C (configuration not stated)
inactive: all assays above

C[C@H](CCCC(C)(C)O)[C@H]1CC[C@H]2[C@@H]3CC=C4C[C@@H](O)CC[C@]4(C)[C@H]3CC[C@]12C
active: Dd2 15.8 µM
inactive: all other assays above

C=CCCCCCCCCC(=O)OC
inactive: all assays above

CC(=O)N[C@@H]1C(O[C@H]2O[C@H](C(=O)O)C(O)[C@H](O)[C@H]2O)[C@H](O)[C@@H](CO)O[C@H]1O[C@@H]1C(C(=O)O)O[C@@H](O[C@H]2[C@H](O)[C@@H](CO)OC(O)[C@@H]2NC(C)=O)[C@H](O)[C@H]1O (some centres not stated)
inactive: all assays above

CCC(Cc1c(I)cc(I)c(O)c1I)C(=O)O (configuration not stated)
inactive: all assays above

Cc1cccc(C)c1NC(=O)C1CCCCN1C (configuration not stated)
inactive: all assays above

Cc1ncc(COP(=O)(O)O)c(CN)c1O
inactive: all assays above

CN(C)C(=O)CCSC(SCCC(=O)O)c1cccc(/C=C/c2ccc3ccc(Cl)cc3n2)c1 (configuration not stated)
inactive: CP305 | CP315 | CP325 | CP329

COc1ccc(/C=C/C(=O)O)cc1
inactive: all assays above

Cc1cc(C)c(NC(=O)C[C@H](CC(=O)O)c2cccc3ccccc23)c(C(=O)N2CCC3(CCCC3)CC2)c1
not listed: Dd2
inactive: all other assays above

Nc1nccs1
inactive: all assays above

CCCCC[C@H](O)/C=C/[C@H]1[C@H](O)CC(=O)[C@@H]1C/C=C\CCCC(=O)O
inactive: all assays above

CC(=O)Oc1cccc2c1C(=O)c1c(OC(C)=O)cc(C(=O)O)cc1C2=O
inactive: all assays above

NC(=O)[C@@H]1CCCN1C(=O)[C@H](Cc1cnc[nH]1)NC(=O)[C@@H]1CCC(=O)N1
inactive: all assays above

CC(C)(CO)[C@@H](O)C(=O)NCCC(=O)NCCSSCCNC(=O)CCNC(=O)[C@H](O)C(C)(C)CO
inactive: all assays above

CC(C)(COP(=O)(O)OP(=O)(O)OC[C@H]1O[C@@H](n2cnc3c(N)ncnc32)[C@H](O)[C@@H]1OP(=O)(O)O)C(O)C(=O)NCCC(=O)NCCS (some centres not stated)
inactive: all assays above

CCCc1ccc(C(=O)O)cc1
inactive: all assays above

CC(C)(C)c1ccc2c(S(=O)(=O)O)c(C(C)(C)C)ccc2c1
inactive: all assays above

CCOc1ccc(S(=O)(=O)O)c2cccnc12
inactive: all assays above

OC[C@H]1O[C@@H]2O[C@H]3[C@H](O)[C@@H](O)[C@@H](O[C@H]4[C@H](O)[C@@H](O)[C@@H](O[C@H]5[C@H](O)[C@@H](O)[C@@H](O[C@H]6[C@H](O)[C@@H](O)[C@@H](O[C@H]7[C@H](O)[C@@H](O)[C@@H](O[C@H]1[C@H](O)[C@H]2O)O[C@@H]7CO)O[C@@H]6CO)O[C@@H]5CO)O[C@@H]4CO)O[C@@H]3CO
inactive: all assays above

C[C@]12CC[C@@H]3c4ccc(OC(=O)c5ccccc5)cc4CC[C@H]3[C@@H]1CC[C@@H]2O
active: CP335 12 µM
not listed: Dd2
inactive: all other assays above

COC(=O)C(CN)c1c[nH]c2ccc(OC)cc12 (configuration not stated)
inactive: all assays above

O=C(O)CCC(=O)c1ccc(-c2ccccc2)cc1
inactive: all assays above

NCCN
inactive: all assays above

C[C@H](N)C(=O)N[C@@H](C)P(=O)(O)O
inactive: all assays above

Nc1nc(=O)n([C@@H]2CS[C@H](CO)O2)cc1F
inactive: all assays above

CC1=CCC2CC1C2(C)C (configuration not stated)
inactive: all assays above

O=C(O)[C@H]1CN(C/C=C/P(=O)(O)O)CCN1
inactive: all assays above

CCCC(=O)O
inactive: all assays above

Cc1c(Cl)cccc1Nc1ncccc1C(=O)O
inactive: all assays above

Cc1cccc(C)c1NC(=O)NC1=CCCN1C
inactive: all assays above

O=P(O)(O)OP(=O)(O)OP(=O)(O)O
inactive: all assays above

CCCCCCCCCCCCCC(=O)OCC(COP(=O)([O-])OCC[N+](C)(C)C)OC(=O)CCCCCCCCCCCCC (configuration not stated)
inactive: all assays above

N[C@H](CC(=O)O)C(=O)O
inactive: all assays above

CC(=O)Nc1c(I)c(C(=O)O)c(I)c(N(C)C(C)=O)c1I
inactive: all assays above

CCCCCCCCCC(=O)NO
inactive: all assays above

O=C(NNCS(=O)(=O)O)c1ccncc1
inactive: all assays above

O[C@@H]([C@H](O)[C@H](O)CBr)[C@H](O)CBr
inactive: all assays above

O=C(NCCNCC(O)COc1ccc(O)cc1)N1CCOCC1 (configuration not stated)
inactive: all assays above

CCCCCCCCCCCCOCCCN
inactive: all assays above

CC12CCC(C[N+](C)(CCC[N+](C)(C)C)C1)C2(C)C (configuration not stated)
inactive: all assays above

CC(C)c1ncc([N+](=O)[O-])n1C
inactive: all assays above

CC(C)(Oc1ccc(C2CCCc3ccccc32)cc1)C(=O)O (configuration not stated)
inactive: all assays above

Cc1cccc(Nc2ncccc2C(=O)O)c1C
inactive: all assays above

CN1CCC(OC(=O)C(Oc2ccc(Cl)cc2)Oc2ccc(Cl)cc2)CC1
inactive: all assays above

CN1c2c(nc(N)[nH]c2=O)NCC1CNc1ccc(C(=O)NC(CCC(=O)O)C(=O)O)cc1 (configuration not stated)
inactive: all assays above

CC(C)O
inactive: all assays above

c1ccc2c(c1)OCC(CN1CCCCC1)O2 (configuration not stated)
inactive: all assays above

O=C1N=C2SCCN2C(=O)C1Cc1ccc(Cl)cc1 (configuration not stated)
inactive: all assays above

CN1C(C(=O)Nc2ccccn2)C(=O)c2sc(Cl)cc2S1(=O)=O (configuration not stated)
inactive: all assays above

COC(=O)CC[C@H](N)C(=O)O
inactive: all assays above

CCC(C)[C@@H](N)C(=O)O (some centres not stated)
inactive: all assays above

CCOC(C)OCC
inactive: all assays above

[O]=[Bi][O][Bi]=[O]
inactive: all assays above

O=C(O)C1=C(CSc2nnnn2CS(=O)(=O)O)CS[C@@H]2[C@H](NC(=O)[C@H](O)c3ccccc3)C(=O)N12
inactive: all assays above

OCC1(CO)COC(C(Cl)(Cl)Cl)OC1
inactive: all assays above

CC(C)[C@@H](N)C(=O)O
inactive: all assays above

CC1(O)CCC(C(C)(C)O)CC1 (configuration not stated)
inactive: all assays above

N=C(N)n1cccn1
inactive: all assays above

CO/N=C(\C(=O)N[C@@H]1C(=O)N2C(C(=O)[O-])=C(C[n+]3cccc4c3CCC4)CS[C@H]12)c1csc(N)n1
inactive: all assays above

NCC(O)CC(=O)O (configuration not stated)
inactive: all assays above

C=CC(C)(O)CC/C=C(\C)CCC=C(C)C (configuration not stated)
inactive: all assays above

O=C(O)/C=C/C(=O)Nc1ccc(S(=O)(=O)Nc2nccs2)cc1
inactive: all assays above

Cc1ncc(C[n+]2csc(CCOP(=O)(O)OP(=O)(O)O)c2C)c(N)n1
inactive: all assays above

FC(F)(F)C(F)(F)C(F)(F)C(F)(F)C(F)(F)C(F)(F)F
inactive: all assays above

CC(C)(C)CC(C)(C)c1cc(Cc2cc(C(C)(C)CC(C)(C)C)cc(-n3nc4ccccc4n3)c2O)c(O)c(-n2nc3ccccc3n2)c1
inactive: all assays above

CCOC(=S)SSC(=S)OCC
inactive: all assays above

O=C(O)[C@H]1C(=CCO)O[C@H]2CC(=O)N12
inactive: all assays above

c1ccc(-n2cnnn2)cc1
inactive: all assays above

O=C1c2ccccc2C(=O)c2c1ccc(O)c2O
inactive: all assays above

Cc1ccccn1
inactive: all assays above

CC(CC=O)CCCC(C)(C)O (configuration not stated)
inactive: all assays above

CC(C)c1nc(N(C)S(C)(=O)=O)nc(-c2ccc(F)cc2)c1/C=C/C(O)CC(O)CC(=O)O (configuration not stated)
inactive: all assays above

OC[C@H]1O[C@@](CO)(O[C@H]2O[C@H](CO)[C@@H](O)[C@H](O)[C@H]2O)[C@@H](O)[C@@H]1O
inactive: all assays above

COc1ccc(-c2noc(CC(=O)O)c2-c2ccc(OC)cc2)cc1
inactive: all assays above

O=C(CCCCCCCCCCCCC1CCCC1)Nc1ccc(S(=O)(=O)c2ccc(NC(=O)CCCCCCCCCCCCC3CCCC3)cc2)cc1
inactive: all assays above

CC(C)=CCC/C(C)=C/CC/C(C)=C/CC/C=C(\C)CC/C=C(\C)CCC=C(C)C
inactive: all assays above

CCOC(=O)c1cc(-c2ccccc2)nc2ccc(C)cc12
inactive: all assays above

O=C(NNCNNC(=O)c1ccncc1)c1ccncc1
inactive: all assays above

O=C1CCC(=O)N1CO
inactive: all assays above

CCOc1ccc(NC(=S)Nc2ccc(OCC)cc2)cc1
inactive: all assays above

OCCCNc1ccccc1
inactive: all assays above

FCOC(C(F)(F)F)C(F)(F)F
inactive: all assays above

CNC(=O)OCc1cccc(COC(=O)NC)n1
inactive: all assays above

O=C(O)Cc1cc(I)c(Oc2ccc(O)c(I)c2)c(I)c1
inactive: all assays above

CC1(C)S[C@@H]2[C@H](NC(=O)C3(N)CCCCC3)C(=O)N2[C@H]1C(=O)O
inactive: all assays above

Cc1cc(=O)c(C(=O)N[C@@H](C(=O)N[C@@H]2C(=O)N3C(C(=O)O)=C(CSc4nnnn4C)CS[C@H]23)c2ccc(O)cc2)c[nH]1
inactive: all assays above

CC(=O)N=c1sc(S(N)(=O)=O)nn1C
inactive: all assays above

O=S(=O)(O)CC(S)CS (configuration not stated)
inactive: all assays above

O=C(O)COc1ccc(CCNS(=O)(=O)c2ccccc2)s1
inactive: all assays above

Oc1cc(O)cc(O)c1
inactive: all assays above

NC(=O)[C@H]1O[C@@H](O)[C@H](O)[C@@H](O)[C@@H]1O
inactive: all assays above
